Data taken from PMC10812921, “Transcriptional Coactivator BOB1 (OBF1, OCA-B) Modulates the Specificity of DNA Recognition by the POU-Domain Factors OCT1 and OCT2 in a Monomeric Configuration”.

How the values were obtained:
POU1 (OCT1 POU domain) = POU1 (OCT1 POU domain) (human, UniProt P14859 260-458); assay: EMSA-SELEX-seq; no BOB1; 20 mM Tris-HCl pH 7.6, 140 mM NaCl, 10% glycerol, 0.5 mM EDTA, 0.05% Triton X-100, 0.1 mg/mL BSA, 0.1 mg/mL poly(dI-dC), 5 mM DTT, room temperature, 20 min; high values mean tight binding; settings: protein: recombinant; dsDNA, one strand shown
Outline: (§1)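 Binding preference means the percentage of sequenced 8-mers matching a motif pattern. Tagged POU-domain proteins (30 ng), expressed in E. coli BL21, purified under denaturing conditions and renatured, were mixed with 300 ng of a PCR-amplified double-stranded random 35-nt library, with or without 28 ng coactivator protein, for 20 min at RT in 20 μL Tris–HCl pH 7.6 binding buffer. Selection was repeated over four rounds of excising complex bands from native 6% PAGE, eluting and PCR amplification, followed by Illumina sequencing.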

POU2 (OCT2 POU domain) = molecular target: T1, POU2 (OCT2 POU domain) (human, UniProt P09086 175-386); assay: as above; settings: protein: recombinant; dsDNA, one strand shown
T1 sequence: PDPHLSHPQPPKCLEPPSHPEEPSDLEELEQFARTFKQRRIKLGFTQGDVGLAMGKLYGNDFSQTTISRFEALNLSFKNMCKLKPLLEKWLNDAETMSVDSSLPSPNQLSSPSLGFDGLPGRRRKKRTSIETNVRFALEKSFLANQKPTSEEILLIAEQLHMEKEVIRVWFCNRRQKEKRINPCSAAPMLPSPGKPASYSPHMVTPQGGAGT
Outline: as §1

[1] = molecular target: POU1 (OCT1 POU domain);BOB1 (OBF1, OCA-B) (human;human, UniProt P14859;Q16633 260-458;1-256, |); assay: EMSA-SELEX-seq; with BOB1 (ternary complex band); 20 mM Tris-HCl pH 7.6, 140 mM NaCl, 10% glycerol, 0.5 mM EDTA, 0.05% Triton X-100, 0.1 mg/mL BSA, 0.1 mg/mL poly(dI-dC), 5 mM DTT, room temperature, 20 min; high values mean tight binding; settings: protein: recombinant;recombinant; copies: 1;1; dsDNA, one strand shown
Outline: as §1

[2] = molecular target: T2, POU2 (OCT2 POU domain);BOB1 (OBF1, OCA-B) (human;human, UniProt P09086;Q16633 175-386;1-256, |); assay: as above; settings: protein: recombinant;recombinant; copies: 1;1; dsDNA, one strand shown
T2 sequence 1: T1 sequence
T2 sequence 2: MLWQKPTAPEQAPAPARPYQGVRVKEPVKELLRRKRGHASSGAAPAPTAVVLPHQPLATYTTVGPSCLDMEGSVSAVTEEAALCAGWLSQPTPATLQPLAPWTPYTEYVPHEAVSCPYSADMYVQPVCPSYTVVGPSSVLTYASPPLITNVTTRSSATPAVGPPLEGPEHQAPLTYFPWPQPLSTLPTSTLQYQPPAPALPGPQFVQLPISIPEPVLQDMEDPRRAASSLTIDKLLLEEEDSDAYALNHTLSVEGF
Outline: as §1

Sequence of POU1 (OCT1 POU domain) (P14859 260-458): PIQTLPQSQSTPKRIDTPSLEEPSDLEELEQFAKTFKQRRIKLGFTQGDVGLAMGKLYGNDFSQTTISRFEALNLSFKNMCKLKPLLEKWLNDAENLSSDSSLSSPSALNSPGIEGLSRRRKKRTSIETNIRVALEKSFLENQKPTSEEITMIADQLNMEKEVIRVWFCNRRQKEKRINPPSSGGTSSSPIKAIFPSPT

For ACAACAAT, the binding signal (POU1 (OCT1 POU domain)) was 0.0248 % of ANNNNAAN 8-mers, the binding signal (POU2 (OCT2 POU domain)) was 0.0305 % of ANNNNAAN 8-mers and the binding signal [1] was 0.023 % of ANNNNAAN 8-mers. The binding signal [2] was 0.0305 % of ANNNNAAN 8-mers.
AAGACAAC was tested, and the binding signal (POU1 (OCT1 POU domain)) was 0.0168 % of ANNNNAAN 8-mers, the binding signal (POU2 (OCT2 POU domain)) was 0.019 % of ANNNNAAN 8-mers and the binding signal [1] was 0.0195 % of ANNNNAAN 8-mers. For the same sequence, the binding signal [2] was 0.0157 % of ANNNNAAN 8-mers.
For ATCGCAAT, the binding signal (POU1 (OCT1 POU domain)) was 0.0336 % of ANNNNAAN 8-mers, the binding signal (POU2 (OCT2 POU domain)) was 0.0391 % of ANNNNAAN 8-mers and the binding signal [1] was 0.0328 % of ANNNNAAN 8-mers. The binding signal [2] was 0.0347 % of ANNNNAAN 8-mers.
For ACGACAAC, the binding signal (POU1 (OCT1 POU domain)) was 0.0126 % of ANNNNAAN 8-mers, the binding signal (POU2 (OCT2 POU domain)) was 0.0132 % of ANNNNAAN 8-mers and the binding signal [1] was 0.0133 % of ANNNNAAN 8-mers. For the same sequence, the binding signal [2] was 0.0149 % of ANNNNAAN 8-mers.
With ATGCGAAC the binding signal (POU1 (OCT1 POU domain)) was 0.04 % of ANNNNAAN 8-mers, the binding signal (POU2 (OCT2 POU domain)) was 0.0357 % of ANNNNAAN 8-mers and the binding signal [1] was 0.0386 % of ANNNNAAN 8-mers. For the same sequence, the binding signal [2] was 0.0347 % of ANNNNAAN 8-mers.
With ATCGGAAA the binding signal (POU1 (OCT1 POU domain)) was 0.04 % of ANNNNAAN 8-mers, the binding signal (POU2 (OCT2 POU domain)) was 0.0409 % of ANNNNAAN 8-mers and the binding signal [1] was 0.0429 % of ANNNNAAN 8-mers. The binding signal [2] was 0.0528 % of ANNNNAAN 8-mers.
For AATTAAAA, the binding signal (POU1 (OCT1 POU domain)) was 0.364 % of ANNNNAAN 8-mers, the binding signal (POU2 (OCT2 POU domain)) was 0.399 % of ANNNNAAN 8-mers and the binding signal [1] was 0.156 % of ANNNNAAN 8-mers. For the same sequence, the binding signal [2] was 0.151 % of ANNNNAAN 8-mers.
In the case of ATTCCAAC, the binding signal (POU1 (OCT1 POU domain)) is reported as 0.0339 % of ANNNNAAN 8-mers, the binding signal (POU2 (OCT2 POU domain)) is reported as 0.0432 % of ANNNNAAN 8-mers and the binding signal [1] is reported as 0.0269 % of ANNNNAAN 8-mers. The binding signal [2] was 0.0223 % of ANNNNAAN 8-mers.
For ACTAAAAA, the binding signal (POU1 (OCT1 POU domain)) was 0.0439 % of ANNNNAAN 8-mers, the binding signal (POU2 (OCT2 POU domain)) was 0.0409 % of ANNNNAAN 8-mers and the binding signal [1] was 0.0468 % of ANNNNAAN 8-mers. For the same sequence, the binding signal [2] was 0.0388 % of ANNNNAAN 8-mers.
With ACGGAAAA the binding signal (POU1 (OCT1 POU domain)) was 0.0515 % of ANNNNAAN 8-mers, the binding signal (POU2 (OCT2 POU domain)) was 0.0478 % of ANNNNAAN 8-mers and the binding signal [1] was 0.0593 % of ANNNNAAN 8-mers. For the same sequence, the binding signal [2] was 0.0446 % of ANNNNAAN 8-mers.
With AATACAAG the binding signal (POU1 (OCT1 POU domain)) was 0.0637 % of ANNNNAAN 8-mers, the binding signal (POU2 (OCT2 POU domain)) was 0.0662 % of ANNNNAAN 8-mers and the binding signal [1] was 0.0675 % of ANNNNAAN 8-mers. For the same sequence, the binding signal [2] was 0.0479 % of ANNNNAAN 8-mers.
ACTCCAAG was tested, and the binding signal (POU1 (OCT1 POU domain)) was 0.0191 % of ANNNNAAN 8-mers, the binding signal (POU2 (OCT2 POU domain)) was 0.0196 % of ANNNNAAN 8-mers and the binding signal [1] was 0.0195 % of ANNNNAAN 8-mers. The binding signal [2] was 0.0124 % of ANNNNAAN 8-mers.
In the case of ATGGGAAT, the binding signal (POU1 (OCT1 POU domain)) is reported as 0.117 % of ANNNNAAN 8-mers, the binding signal (POU2 (OCT2 POU domain)) is reported as 0.128 % of ANNNNAAN 8-mers and the binding signal [1] is reported as 0.0995 % of ANNNNAAN 8-mers. For the same sequence, the binding signal [2] was 0.116 % of ANNNNAAN 8-mers.
ATGGGAAA was tested, and the binding signal (POU1 (OCT1 POU domain)) was 0.098 % of ANNNNAAN 8-mers, the binding signal (POU2 (OCT2 POU domain)) was 0.1 % of ANNNNAAN 8-mers and the binding signal [1] was 0.118 % of ANNNNAAN 8-mers. The binding signal [2] was 0.0784 % of ANNNNAAN 8-mers.
AAACCAAT was tested, and the binding signal (POU1 (OCT1 POU domain)) was 0.0336 % of ANNNNAAN 8-mers, the binding signal (POU2 (OCT2 POU domain)) was 0.0265 % of ANNNNAAN 8-mers and the binding signal [1] was 0.0437 % of ANNNNAAN 8-mers. The binding signal [2] was 0.0347 % of ANNNNAAN 8-mers.
ACTTGAAG was tested, and the binding signal (POU1 (OCT1 POU domain)) was 0.0198 % of ANNNNAAN 8-mers, the binding signal (POU2 (OCT2 POU domain)) was 0.0236 % of ANNNNAAN 8-mers and the binding signal [1] was 0.0273 % of ANNNNAAN 8-mers. For the same sequence, the binding signal [2] was 0.0239 % of ANNNNAAN 8-mers.
In the case of AGGGCAAG, the binding signal (POU1 (OCT1 POU domain)) is reported as 0.0294 % of ANNNNAAN 8-mers, the binding signal (POU2 (OCT2 POU domain)) is reported as 0.0322 % of ANNNNAAN 8-mers and the binding signal [1] is reported as 0.0332 % of ANNNNAAN 8-mers. For the same sequence, the binding signal [2] was 0.0363 % of ANNNNAAN 8-mers.
ACAGGAAA was tested, and the binding signal (POU1 (OCT1 POU domain)) was 0.0526 % of ANNNNAAN 8-mers, the binding signal (POU2 (OCT2 POU domain)) was 0.0506 % of ANNNNAAN 8-mers and the binding signal [1] was 0.0702 % of ANNNNAAN 8-mers. The binding signal [2] was 0.0603 % of ANNNNAAN 8-mers.
In the case of AGATAAAG, the binding signal (POU1 (OCT1 POU domain)) is reported as 0.0439 % of ANNNNAAN 8-mers, the binding signal (POU2 (OCT2 POU domain)) is reported as 0.0495 % of ANNNNAAN 8-mers and the binding signal [1] is reported as 0.0359 % of ANNNNAAN 8-mers. The binding signal [2] was 0.0281 % of ANNNNAAN 8-mers.
With AAGGAAAA the binding signal (POU1 (OCT1 POU domain)) was 0.113 % of ANNNNAAN 8-mers, the binding signal (POU2 (OCT2 POU domain)) was 0.0955 % of ANNNNAAN 8-mers and the binding signal [1] was 0.17 % of ANNNNAAN 8-mers. The binding signal [2] was 0.0999 % of ANNNNAAN 8-mers.
In the case of ACTATAAG, the binding signal (POU1 (OCT1 POU domain)) is reported as 0.029 % of ANNNNAAN 8-mers, the binding signal (POU2 (OCT2 POU domain)) is reported as 0.0339 % of ANNNNAAN 8-mers and the binding signal [1] is reported as 0.03 % of ANNNNAAN 8-mers. The binding signal [2] was 0.0314 % of ANNNNAAN 8-mers.
With ATGACAAC the binding signal (POU1 (OCT1 POU domain)) was 0.0259 % of ANNNNAAN 8-mers, the binding signal (POU2 (OCT2 POU domain)) was 0.0207 % of ANNNNAAN 8-mers and the binding signal [1] was 0.0277 % of ANNNNAAN 8-mers. For the same sequence, the binding signal [2] was 0.0355 % of ANNNNAAN 8-mers.
For ATTCGAAG, the binding signal (POU1 (OCT1 POU domain)) was 0.0564 % of ANNNNAAN 8-mers, the binding signal (POU2 (OCT2 POU domain)) was 0.0656 % of ANNNNAAN 8-mers and the binding signal [1] was 0.0464 % of ANNNNAAN 8-mers. The binding signal [2] was 0.0405 % of ANNNNAAN 8-mers.
With ACTACAAG the binding signal (POU1 (OCT1 POU domain)) was 0.0194 % of ANNNNAAN 8-mers, the binding signal (POU2 (OCT2 POU domain)) was 0.0201 % of ANNNNAAN 8-mers and the binding signal [1] was 0.0183 % of ANNNNAAN 8-mers. The binding signal [2] was 0.0231 % of ANNNNAAN 8-mers.
In the case of AGACAAAG, the binding signal (POU1 (OCT1 POU domain)) is reported as 0.0404 % of ANNNNAAN 8-mers, the binding signal (POU2 (OCT2 POU domain)) is reported as 0.0374 % of ANNNNAAN 8-mers and the binding signal [1] is reported as 0.0558 % of ANNNNAAN 8-mers. For the same sequence, the binding signal [2] was 0.0248 % of ANNNNAAN 8-mers.
For AATGCAAA, the binding signal (POU1 (OCT1 POU domain)) was 1.36 % of ANNNNAAN 8-mers, the binding signal (POU2 (OCT2 POU domain)) was 1.1 % of ANNNNAAN 8-mers and the binding signal [1] was 2.58 % of ANNNNAAN 8-mers. For the same sequence, the binding signal [2] was 3.21 % of ANNNNAAN 8-mers.
In the case of AAATAAAG, the binding signal (POU1 (OCT1 POU domain)) is reported as 0.156 % of ANNNNAAN 8-mers, the binding signal (POU2 (OCT2 POU domain)) is reported as 0.151 % of ANNNNAAN 8-mers and the binding signal [1] is reported as 0.168 % of ANNNNAAN 8-mers. The binding signal [2] was 0.171 % of ANNNNAAN 8-mers.
AATCCAAT was tested, and the binding signal (POU1 (OCT1 POU domain)) was 0.0507 % of ANNNNAAN 8-mers, the binding signal (POU2 (OCT2 POU domain)) was 0.0552 % of ANNNNAAN 8-mers and the binding signal [1] was 0.0605 % of ANNNNAAN 8-mers. The binding signal [2] was 0.0504 % of ANNNNAAN 8-mers.
